# Records with an inconclusive call do not appear. A number with no mark means an inactive call. Calls follow the shape of the dose curve; as a rule, active = well fitted activation curve with a large enough effect; inconclusive = small, poorly fitted or top-dose-only effect; inactive = no such curve, though single readings can be large or run the other way.
# Test: qHTS assay for re-activators of p53 using a Luc reporter: Hit Validation with no p53 Expressed; also: 0% is about no effect
# Conditions: p53-null cells, luciferase reporter counter-screen; series mostly up to 46.1 µM; activity change, positive = activation: at the top concentration
# Summary of the method: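 Without p53 expression, cells (1000/well, Opti-MEM + 10% FBS) were exposed 24 h at 37 deg C to compounds in a 1:5 series from 10 mM stock (top 46.1 µM in well). Luminescent signal read 10 min after Amplite addition; actives flag unspecific activation.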
row,Structure (SMILES),"activity change, positive = activation [%]"
1,O=C(/C=C/c1ccco1)Nc1ccc2nn(-c3ccccc3)nc2c1,-36.9
2,COc1cc(CNC2CCCCCCC2)c(Br)cc1OCCO,8.85
3,CCOc1cc(S(=O)(=O)NC2CCCCCC2)ccc1F,35.2
4,CC1(C)Oc2ccc(NC(=O)C3COc4ccccc4O3)cc2O1 (centres undefined),18
5,COc1ccc(/C=N/Nc2nncc3ccccc23)cc1,31.9
6,Cc1ccccc1Cn1nnc(-c2cccc(C(=O)O)c2)n1,-24.8
7,Cc1ccc(NC2=C(Cl)C(=O)c3ccccc3C2=O)cc1,-87.6
8,c1ccc(-c2cn3nc(-c4ccccc4)cnc3n2)cc1,50.2
9,CCC(C)C(=O)N1CCc2cc(-c3csc(N)n3)ccc21 (centres undefined),31.1
10,Cc1csc2nc(COC(=O)c3cccc(N(C)C)c3)cc(=O)n12,42.9
11,O=C(NNC1=C(C(=O)C(F)(F)F)CCC1)c1cccc(O)c1,-60.1
12,Cc1ccc(-c2nc3ccccc3o2)cc1NC(=O)c1ccc2c(c1)OCO2,13.8
13,Cc1cccc(NC(=O)/C=C/c2ccc(Cl)cc2)n1,-19.5
14,Cc1ccc(C(=O)CC(Nc2ccc(F)cc2)c2ccccc2)cc1 (centres undefined),78.9
15,CC(=O)c1cccc(NS(=O)(=O)N(C)C)c1,0.341
16,COc1ccc(-n2cnc3c(cnn3CCC#N)c2=N)cc1,-37.8
17,COC(=O)c1cn[nH]c1NC(=S)Nc1ccc(C)cc1Cl,58.3
18,CC(C)c1ccc(NC(=S)NN2CCOCC2)cc1,-15.3
19,Cn1ncc([N+](=O)[O-])c1C(=O)Nc1ccc(C2CCCCC2)cc1,2.99

# From PubChem BioAssay AID624331 (National Center for Advancing Translational Sciences (NCATS), 2012)
